Screening results as filed in PubChem BioAssay.
NS1 function inh: blocks influenza NS1 protein function; 270,000 tested, 0.4% active; Potency, µM (highest dose often 46.1 µM), inactives show at the highest dose activity, positive = more growth; calls by dose curve; also: potency is read from the fitted curve at half-maximal effect; actives are rising curves; nearly all actives have a fitted effect of over 50% in size
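A cell-based growth assay was used: compounds that relieve NS1-induced slow growth of budding yeast raise OD600. Assay medium was yeast nitrogen base with ammonium sulphate and -URA supplement, pH 6.0, with 2% galactose.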
Shiga toxin inh: Shiga toxin inhibition; 290,000 tested, 9.2% active; inhibition, % at 38.7 µM; Vero cells, Shiga toxin protein synthesis inhibition reporter; in the data active = inhibition mostly above about 28%, no sharp cut-off; inactive = mostly below about 43%; also: 0% is about no effect
Sm TGR block: blocks Schistosoma mansoni thioredoxin glutathione reductase; Q962Y6; purified TGR, DTNB reduction, TNB absorbance 405 nm; Potency, µM (highest dose often 114 µM), inactives show at the top dose activity change, negative = inhibition, hits mostly inhibitors; 360,000 tested, 3% active; also: potency is read from the fitted curve at half-maximal effect; % is scaled to controls: 0 for no effect and ±100 for the full control effect; nearly all actives have a fitted effect of over 60% in size
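Kinetic colorimetric format: TGR-catalysed, NADPH-driven DTNB reduction monitored via TNB absorbance. Enzyme dispensed at 20 nM; compound exposure 15 min at room temperature before reaction start.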
Pf growth 96h: inhibits malaria parasite growth, 96 h | P. falciparum luciferase reporter growth, 96 h | Potency, µM (series often up to 28.7 µM), without a hit: top-dose activity change, negative = inhibition, usual class: inhibitors | 320,000 tested, 6.9% active | AID 504834; also: potency is read from the fitted curve at half-maximal effect; % is scaled to controls: 0 for no effect and ±100 for the full control effect
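Compounds incubated with erythrocytes infected by luciferase-expressing P. falciparum (2% hematocrit, 0.05% parasitemia final) for 96 hours, 37 C in 5% CO2. Growth inhibition scored as decreased luciferase luminescence.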
Pf growth 48h: inhibits P. falciparum growth in the first generation, 48 h; P. falciparum luciferase growth in erythrocytes, 48 h; Potency, µM (titrated, usually from 28.7 µM), for the others: at the highest dose activity change, negative = inhibition, usual class: inhibitors; 310,000 tested, 5.9% active; also: potency is read from the fitted curve at half-maximal effect; % is scaled to controls: 0 for no effect and ±100 for the full control effect
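Cell-based growth assay: transgenic P. falciparum expressing firefly luciferase, cultured in red cells within RPMI 1640 containing 0.5% w/v Albumax, 24 mM bicarbonate and gentamycin. A drop in luciferase activity indicates inhibition.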
CHX counter: counter-screen for Shiga toxin inhibitors: cycloheximide protein synthesis inhibition. cell reporter, cycloheximide protein synthesis inhibition counterscreen. max response, %. 300,000 tested, 12% active. AID 2314; in the data active = max response mostly above about 13%, no sharp cut-off; inactive = mostly below about 14%; also: read at 38.3 µM for the half of the compounds with a filed dose; 0% is about no effect
* = called active by the depositor; [ ] = another dose, or the depositor's remark. Rows were chosen to be rich in hits. Some 21% of all compounds tested hit in one or more screens of this group. Unless noted, calls follow the shape of the dose curve; as a rule, active = well fitted curve in the direction sought with a large enough effect; inconclusive = small, poorly fitted or top-dose-only effect, or another doubt; inactive = no such curve, though single readings can be large; an effect the other way counts as inactive or inconclusive.

For O=C(NCc1ccc(Cl)cc1)C1CCN(S(=O)(=O)c2ccc(N3CCCC3=O)cc2)CC1 the results were NS1 function inh 12%, Shiga toxin inh 17, Sm TGR block 6%, Pf growth 96h 13µM*, Pf growth 48h -18% and CHX counter 3.
COC(=O)Cn1c(=NC(=O)c2ccc3c(c2)OCCO3)sc2ccccc21 was read as Sm TGR block 2%.
Screening O=C(CCCN1C(=O)/C(=C/c2cccs2)SC1=S)Nc1ccc(O)c(C(=O)O)c1 returned NS1 function inh 2%, Shiga toxin inh -7, Sm TGR block 3%, Pf growth 96h 40%, Pf growth 48h inconclusive and CHX counter 0.
COc1ccc(S(=O)(=O)N2CCN(CCOc3ccccc3Cl)CC2)cc1OC was read as Sm TGR block -23%, Pf growth 96h inconclusive and Pf growth 48h inconclusive.
Screening CC(C)(C)c1ccc(C(=O)N2CCN(c3ncccn3)CC2)cc1 returned NS1 function inh -4%, Shiga toxin inh 5, Sm TGR block 0%, Pf growth 96h 17%, Pf growth 48h 31% and CHX counter -4.
O=C(NC(=S)N1CCCCC1c1cccnc1)c1ccc(Br)cc1 (centres undefined) was read as NS1 function inh -10%, Shiga toxin inh -13, Sm TGR block -21%, Pf growth 96h 0%, Pf growth 48h -5% and CHX counter -2.
For CCOc1cc(CNCCc2ccc(S(N)(=O)=O)cc2)cc(Cl)c1OCc1ccccc1 the results were NS1 function inh -5%, Shiga toxin inh -10, Sm TGR block 7%, Pf growth 96h 13µM*, Pf growth 48h 13µM* and CHX counter 9.
`COc1ccccc1CN(C)C(=O)c1ccc(S(=O)(=O)NCc2ccco2)cc1` gave Sm TGR block 1%, Pf growth 96h -38% and Pf growth 48h -16%.
For Cc1nc(C)c(C(=O)N2CCCC(C(=O)c3ccc4ccccc4c3)C2)s1 (centres undefined) the results were NS1 function inh -13%, Shiga toxin inh 42, Sm TGR block -2%, Pf growth 96h inconclusive, Pf growth 48h 7% and CHX counter 1.
`COc1ccc(S(=O)(=O)N2CCOCC2)cc1N(C)S(=O)(=O)c1ccc(C)cc1` gave NS1 function inh -13%, Shiga toxin inh -29, Sm TGR block -12%, Pf growth 96h 30%, Pf growth 48h -26% and CHX counter 7.
For Cn1ccnc1SCC(=O)Nc1ccc(Br)cc1C(F)(F)F the results were NS1 function inh -5%, Shiga toxin inh 117*, Sm TGR block inconclusive, Pf growth 96h inconclusive, Pf growth 48h 29% and CHX counter 22*.
For CS(=O)(=O)N(CC(=O)N1CCCC1)c1cc(Cl)c(Cl)cc1Cl the results were NS1 function inh 3%, Shiga toxin inh -11, Sm TGR block -1%, Pf growth 96h 9.3µM* and CHX counter -4.
Screening Cc1cc(NC(=O)C2CCCN(S(=O)(=O)c3cnc[nH]3)C2)ccc1Br (centres undefined) returned NS1 function inh 0%, Shiga toxin inh -7, Sm TGR block -4%, Pf growth 96h 4.1µM* and CHX counter -6.
Screening Cc1cc(C(=O)COC(=O)c2ccc(F)cc2F)c(C)n1C1CC1 returned Sm TGR block -9%, Pf growth 96h inactive and Pf growth 48h 141%.
`Cc1ccc(NC(=O)Cn2ncc3ccccc32)c(Cl)c1` gave NS1 function inh -3%, Shiga toxin inh 55*, Sm TGR block 16%, Pf growth 96h 15%, Pf growth 48h -7% and CHX counter 52*.
Screening COc1ccc(NC2=C(NC(C)=O)C(=O)c3ccccc3C2=O)cc1 returned NS1 function inh 0%, Shiga toxin inh 25, Sm TGR block 5%, Pf growth 96h -1%, Pf growth 48h inconclusive and CHX counter 7.
CCn1ccc2c(OCC(=O)NCc3ccccc3)cccc2c1=O was read as Sm TGR block 4%.
Screening O=C(NC(=S)NCC1CCCO1)c1ccc([N+](=O)[O-])cc1 (centres undefined) returned NS1 function inh 26%, Shiga toxin inh 10, Sm TGR block -23%, Pf growth 96h 0.59µM*, Pf growth 48h 25% and CHX counter 9.
CC(=O)N1N=C(c2ccco2)CC1c1ccc(Cl)o1 (centres undefined) was read as NS1 function inh 1%, Shiga toxin inh 3, Sm TGR block inconclusive, Pf growth 96h 0%, Pf growth 48h 24% and CHX counter 0.
`O=C(CNCc1ccc(F)cc1)Nc1ccc(C(=O)N2CCCCC2)cc1` gave NS1 function inh -20%, Shiga toxin inh -7, Sm TGR block 4%, Pf growth 96h -16%, Pf growth 48h -13% and CHX counter -1.
`O=C(O)Cc1ccc(NC(=O)c2cnccn2)cc1` gave NS1 function inh 3%, Shiga toxin inh -22, Sm TGR block -9%, Pf growth 96h -3%[5.75 µM], Pf growth 48h -12% and CHX counter -1.
Screening COC(=O)c1c(C)n(-c2ccc(OC)cc2)c2ccc(O)cc12 returned NS1 function inh -2%, Shiga toxin inh -27, Sm TGR block -25%, Pf growth 96h 20%, Pf growth 48h 12µM* and CHX counter -3.
`COc1ccc(CN2CCNC(=O)C2CC(=O)NCCc2nc(C)c(C)s2)cc1C` (centres undefined) gave NS1 function inh 9%, Shiga toxin inh -6, Sm TGR block inconclusive, Pf growth 96h -27%, Pf growth 48h -15% and CHX counter 1.
O=C(Nc1cccc(-c2cccc(Cl)c2)c1)C1CCN(Cc2ccon2)CC1 was read as NS1 function inh 0%, Shiga toxin inh -7, Sm TGR block 1%, Pf growth 96h 8.3µM*, Pf growth 48h 14% and CHX counter -3.
CCCCn1c(=N)n(CC(=O)c2ccc([N+](=O)[O-])cc2)c2ccccc21 was read as Shiga toxin inh -5, Sm TGR block 1%, Pf growth 96h 15%, Pf growth 48h 49% and CHX counter 6.
Screening O=c1c2ccccc2nc(SCc2ccccc2)n1CC1CCCO1 (centres undefined) returned NS1 function inh -37%, Shiga toxin inh 6, Sm TGR block 4%, Pf growth 96h inconclusive, Pf growth 48h -21% and CHX counter -2.
COc1ccc(/C=N/NC(=S)Nc2cccc(C(=O)O)c2)cc1 was read as Shiga toxin inh 156*, Sm TGR block -32%, Pf growth 96h -11%, Pf growth 48h 319% and CHX counter 41*.
For COc1cc(CCNC(=O)c2ccc3c(c2)c(C)c(C)n3Cc2cccc(C)c2)cc(OC)c1OC the results were Sm TGR block -1%.
`Nc1ccccc1SCC(=O)Nc1cccc2ccccc12` gave Sm TGR block 3%, Pf growth 96h inconclusive, Pf growth 48h -8% and CHX counter 17.
For Cc1ccc(NC(=S)N/N=C/c2cccn2Cc2ccccc2F)cc1 the results were NS1 function inh -5%, Shiga toxin inh -3, Sm TGR block 4%, Pf growth 96h inconclusive, Pf growth 48h 9.3µM* and CHX counter 1.
`Cc1cccc(OCC(=O)Nc2ccc3nc(C)sc3c2)c1` gave NS1 function inh -46%, Shiga toxin inh 63*, Sm TGR block -4%, Pf growth 96h -2%, Pf growth 48h 0% and CHX counter 10.
`COc1ccc(-c2csc(C)n2)cc1Br` gave Shiga toxin inh 74*, Sm TGR block 7%, Pf growth 96h 20%, Pf growth 48h 15%[5.75 µM] and CHX counter 35*.
`O=S(=O)(c1ccccc1F)N1CCC(c2nc3ccccc3[nH]2)CC1` gave NS1 function inh 4%, Shiga toxin inh 23, Sm TGR block -8%, Pf growth 96h inconclusive, Pf growth 48h -12% and CHX counter -8.
